S2 tox: cell viability loss in ATXN counter-screen | S2 cells (HEK-293 line with an ATXN2-luciferase reporter) viability, CellTiter-Fluor protease fluorescence, 24 h | Potency, µM (series often up to 56.7 µM), most hits filed as cytotoxic | 400,000 tested, 0.49% active; further: potency means the concentration at half of the fitted maximal effect; nearly all actives have a fitted effect of over 40% in size
TGFb inhibitor: inhibitors of TGF-b signaling. HepG2 CAGA-GFP TGF-b/SMAD3 reporter, GFP fluorescence, 18 h; TGF-beta stimulated, 500 pg/mL final. Potency, µM (highest dose often 46.1 µM), for the others: top-dose activity, negative = inhibition, usual class: inhibitors. 410,000 tested, 1.2% active. AID 588855; further: potency means the concentration at half of the fitted maximal effect; on the % scale 0 is the no-effect control and ±100 the full control effect; nearly all actives have a fitted effect of over 65% in size
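Inhibition was scored as loss of TGF-beta-induced (500 pg/mL final, 18 hours, 37 degrees C) GFP in HEPG2 cells carrying a CAGA-GFP reporter, in DMEM with 1% FBS. Well GFP was summed per cell; Activity was normalised to unstimulated and stimulated DMSO wells, then concentration-response fitting.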
CtBP-E1A blk: blocks the CtBP interaction with E1A. 340,000 tested, 0.49% active. activity change, % (test concentration not listed). AID 651724. AlphaScreen GST-E1A/His-CtBP binding, 1536-well; stronger effect = lower value; in the data active means activity change below about -65%; inconclusive means mostly about -30% to -63%; further: on the % scale 0 is the no-effect control and ±100 the full control effect
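Protein mix (5X: 125 nM each GST-E1A, His-CtBP) was incubated with pinned compound 2 h at 37 deg C in dark, in 50 mM Tris pH 8.0 buffer with 300 mM NaCl. Glutathione donor and nickel acceptor beads followed; AlphaScreen signal read after 1 h.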
ATXN2 expr inh: reduces ATXN2 reporter expression in HEK-293 cells | HEK-293 ATXN2-luciferase reporter, luminescence, 24 h | Potency, µM (series often up to 57 µM), for inactives: at the top dose activity change, negative = inhibition, usual class: inhibitors | 360,000 tested, 0.72% active | AID 1745845; further: potency means the concentration at half of the fitted maximal effect; on the % scale 0 is the no-effect control and ±100 the full control effect; nearly all actives have a fitted effect of over 55% in size
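qHTS (up to 57 uM final) was run with 24 h compound exposure of reporter cells at 37 °C. Each well was multiplexed: SteadyGlo luminescence measured ATXN2-luciferase expression after a fluorogenic Gly-Phe-AFC viability readout (25 uM final).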
Six1-Eya2 inh: blocks human Six1 binding to Eya2; 360,000 tested, 0.56% active; AlphaScreen GST-Six1/His-Eya2 binding, biochemical; stronger effect = lower value; AID 651725; activity change, % (no concentration beside the values); Q15475+O00167; in the data active means activity change below about -65%; inconclusive means mostly about -30% to -63%; further: on the % scale 0 is the no-effect control and ±100 the full control effect
Target sequence (O00167 whole entry, looked up): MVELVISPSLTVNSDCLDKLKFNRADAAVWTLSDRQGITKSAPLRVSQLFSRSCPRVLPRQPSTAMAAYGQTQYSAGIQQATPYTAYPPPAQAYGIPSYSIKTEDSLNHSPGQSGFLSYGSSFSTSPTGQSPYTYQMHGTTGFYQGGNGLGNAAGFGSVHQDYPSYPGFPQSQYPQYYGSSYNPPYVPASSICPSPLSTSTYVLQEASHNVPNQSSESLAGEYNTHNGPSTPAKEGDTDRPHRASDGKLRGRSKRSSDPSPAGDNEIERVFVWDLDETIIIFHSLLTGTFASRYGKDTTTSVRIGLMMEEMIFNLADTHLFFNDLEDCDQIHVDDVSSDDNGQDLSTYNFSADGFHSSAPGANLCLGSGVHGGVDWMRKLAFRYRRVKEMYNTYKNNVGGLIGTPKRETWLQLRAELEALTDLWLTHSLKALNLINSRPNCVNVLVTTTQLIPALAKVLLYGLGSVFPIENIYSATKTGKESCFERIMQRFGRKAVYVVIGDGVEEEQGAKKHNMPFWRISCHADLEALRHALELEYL
Target sequence (Q15475 whole entry, looked up): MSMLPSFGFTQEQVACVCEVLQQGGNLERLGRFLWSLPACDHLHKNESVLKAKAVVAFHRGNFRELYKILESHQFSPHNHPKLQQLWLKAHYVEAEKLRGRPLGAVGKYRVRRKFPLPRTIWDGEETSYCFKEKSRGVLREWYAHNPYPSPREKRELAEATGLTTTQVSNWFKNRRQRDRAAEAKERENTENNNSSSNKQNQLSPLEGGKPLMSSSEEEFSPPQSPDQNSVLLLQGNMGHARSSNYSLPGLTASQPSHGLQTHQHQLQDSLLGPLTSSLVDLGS
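Homogeneous AlphaScreen proximity assay pairing GST-Six1 with His-tagged Eya2 (added as 5X mix: 250 nM and 500 nM) in 50 mM Tris pH 8.0, 300 mM NaCl, 1 mM TCEP. Glutathione donor and nickel acceptor beads; 1 h, 37 °C, dark.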
HepG2 tox-1: HepG2 cytotoxicity, counter-screen for TGF-b inhibitors | HepG2 CAGA-GFP viability, ATP luminescence, 18 h | Potency, µM (series often up to 46.1 µM), for inactives: top-dose activity change, negative = cytotoxicity, most hits filed as cytotoxic | 410,000 tested, 0.76% active; further: potency means the concentration at half of the fitted maximal effect
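CellTiter-Glo luminescence gave cytotoxicity after 18 hours at 37 degrees C. The cells were HepG2 CAGA-GFP in 1% FBS DMEM, stimulated with 500 pg/mL TGF-beta after compound addition. %Activity was normalised to no-cell wells (complete cell-killing) and DMSO (no toxicity), and curves were fitted and classified.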
TGFb CAGA inh: confirmation of TGF-b signaling inhibitors in HepG2 reporter cells; HepG2 CAGA-GFP TGF-b reporter, GFP fluorescence, 18 h; cells stimulated with TGF-beta, 500 pg/mL; shares compounds with TGFb inhibitor; AID 720534; Potency, µM (series often up to 46.1 µM), without a hit: at the highest dose activity, negative = inhibition, most hits filed as inhibitors; 1,600 tested, 63% active; further: potency means the concentration at half of the fitted maximal effect; on the % scale 0 is the no-effect control and ±100 the full control effect; nearly all actives have a fitted effect of over 65% in size
HepG2 tox-2: counter-screen for TGF-b inhibitors: cytotoxicity in HepG2 cells; shares compounds with TGFb inhibitor; HepG2 CAGA-GFP viability, ATP luminescence, 18 h; cells stimulated with TGF-beta, 500 pg/mL; Potency, µM (titrated, usually from 46.1 µM), inactives show top-dose activity, negative = cytotoxicity, usual class: inhibitors; 1,600 tested, 27% active; further: potency means the concentration at half of the fitted maximal effect; on the % scale 0 is the no-effect control and ±100 the full control effect; nearly all actives have a fitted effect of over 70% in size
CCL64 TGFb inh: blocks TGF-b signaling in CCL64 reporter cells. shares compounds with TGFb inhibitor. CCL64 CAGA-GFP reporter, TGF-b stimulated, GFP fluorescence, 18 h. Potency, µM (series often up to 46.1 µM), without a hit: top-dose activity, negative = inhibition, usual class: inhibitors. 1,600 tested, 41% active. AID 720536; further: potency means the concentration at half of the fitted maximal effect; nearly all actives have a fitted effect of over 65% in size
TGFb COP inh: blocks TGF-b signaling in HepG2 COP reporter; shares compounds with TGFb inhibitor; HepG2 COP-GFP TGF-b reporter, GFP fluorescence, 18 h; cells stimulated by added recombinant TGF-beta; Potency, µM (series often up to 46.1 µM), inactives show at the highest dose activity, negative = inhibition, usual class: inhibitors; 1,600 tested, 3% active; AID 720537; further: potency means the concentration at half of the fitted maximal effect; nearly all actives have a fitted effect of over 70% in size
* hit, by the source's call; i = inactive; ? = inconclusive; / = no result shown; [ ] = remark or other dose. An excerpt weighted towards active compounds, which were near 2.8% of everything screened. Unless noted, the call rests on the fitted dose curve; in most records, active means well fitted curve in the direction sought with a large enough effect; inconclusive means small, poorly fitted or top-dose-only effect, or another doubt; inactive means no such curve, though single readings can be large; an effect the other way counts as inactive or inconclusive.

SMILES | S2 tox | TGFb inhibitor | CtBP-E1A blk | ATXN2 expr inh | Six1-Eya2 inh | HepG2 tox-1 | TGFb CAGA inh | HepG2 tox-2 | CCL64 TGFb inh | TGFb COP inh
COc1ccccc1N1CCN(C(=O)c2ccc3c(Cl)c4c(nc3c2)CCCC4)CC1 | ? | 11µM* | 15 | -17% | -7 | -15% | 6.5µM* | ? | 18µM* | 39%
COc1cc(OC)c(OC)cc1/C=N/NC(=O)c1ccc2nc[nH]c2c1 | i | 22% | -23 | 16% | -15 | 2% | / | / | / | /
CCOc1ccc2nc(N(Cc3cccnc3)C(=O)c3ccc4c(c3)OCCO4)sc2c1 | / | 0% | / | / | / | -3% | / | / | / | /
COc1cc(-c2noc(C)c2/C=C/c2cccc([N+](=O)[O-])c2)cc(OC)c1OC | ? | 13µM* | / | ? | -6 | -19% | ? | -27% | ? | -11%
CC(C)C[C@@H](CN1CCCC1CN1C(=S)NC[C@@H]1Cc1ccc(O)cc1)N1C[C@H](Cc2ccccc2)N(CCc2ccccc2)C1=S (stereo partly drawn) | i | ? | ? | -20% | -13 | -60% | ? | -20% | ? | 27%
CCCCN(C)C(=O)c1ccc2c(c1)N(Cc1ccc(F)cc1)C(=O)c1ccccc1S2(=O)=O | / | / | / | / | / | -17% | / | / | / | /
COc1cc(NC(=O)C2Cc3ccccc3CN2S(C)(=O)=O)cc(OC)c1 (stereo not drawn) | i | 11µM* | 2 | -27% | 10 | 25% | -21% | -6% | -21% | 8%
Cc1cc(C)c2nccc(/C=C/c3ccc(N(C)C)cc3)c2c1 | / | -15% | / | / | / | -20% | / | / | / | /
O=[N+]([O-])c1cc(Cl)ccc1N1CCN(c2ccccc2O)CC1 | ? | 7.1µM* | -24 | -11% | -27 | -11% | ? | -6% | -7% | -3%
CN(C)c1ccc(/C=c2\[nH]c(=O)/c(=C\c3ccc(N(C)C)cc3)[nH]c2=O)cc1 | / | 3% | / | / | / | -8% | / | / | / | /
O=C(c1cc(-c2ccc(Br)cc2)nc2ccccc12)N1CCN(c2ccccc2O)CC1 | i | 11µM* | -19 | 12% | -6 | -2% | 6.5µM* | ? | ? | 2%
CC(=O)c1cccc(N=c2scc(-c3ccc(S(=O)(=O)N4CCOCC4)cc3)n2CCO)c1 | i | ? | -22 | -38% | -23 | -37% | 1% | -29% | ? | 8%
O=C(NCC1CC1)c1ccc(Nc2nc3ccc(Br)cc3[nH]2)cc1 | ? | 10µM* | -2 | -20% | -4 | -27% | ? | ? | ? | 52%
O=c1c2ccccc2sn1-c1nccs1 | ? | -21% | -8 | -4%[11.3 µM] | -7 | -7% | / | / | / | /
CN1CCCCCC1C(=O)NCC1Cc2cc(-c3cnccn3)ccc2O1 (stereo not drawn) | i | / | / | / | / | / | / | / | / | /
C=CC[C@@H](CC(=O)N[C@@H](CO)Cc1ccccc1)C(=O)N[C@H](COC(=O)[C@H](CC=C)CC(=O)OC(C)(C)C)Cc1c[nH]c2ccccc12 | / | ? | / | ? | -7 | -15% | / | / | / | /
CC(NC(=O)CC(c1ccccc1)c1cc(Cl)ccc1O)c1ccccc1 (stereo not drawn) | ? | 16µM* | 7 | -1% | 1 | -1% | ? | 23µM* | 18µM* | 57%
O=C(COc1cccc(F)c1)N[C@@H](Cc1ccccc1)c1nc2ccccc2[nH]1 | i | ? | / | / | 8 | -28% | ? | -10% | -13% | -12%
O=C(NCc1ccccc1)C1=C[C@H](c2ccc(C(F)(F)F)cc2)C[C@H](OCc2ccc(CO)cc2)O1 | ? | ? | -5 | -15% | -5 | -28% | ? | -14% | ? | 8%
COc1ccc(NC(=O)Nc2ccc(O)c3ccccc23)cc1 | ? | 6.3µM* | -18 | ? | -5 | -131% | ? | -21% | 16µM* | 0%
Cc1nnc(SCC(=O)Nc2nccs2)s1 | ? | -4% | 2 | -7% | 4 | -4% | / | / | / | /
COc1ccc(-c2nc(NC(=O)C3CC(=O)N(c4ccc5c(c4)OCCO5)C3)sc2C)cc1 (stereo not drawn) | ? | 11µM* | -12 | 13µM* | -15 | -1% | 6.5µM* | ? | ? | 31%
COc1ccc(CNC(=O)C(c2ccncc2)N(C(=O)Cc2cccs2)c2ccccc2)cc1 (stereo not drawn) | i | 0% | 1 | -3% | 13 | -4% | / | / | / | /
O=C(Oc1c(CN2CCOCC2)cc(Cl)c2cccnc12)c1ccccc1Br | ? | 3.2µM* | -69* | / | -94* | -136% | -11% | ? | ? | 1%
C#CCOCCOCCOCCNc1nc(N2CCN(C(=O)Cn3cc(CCCN=C(N)N)nn3)CC2)nc(N2CCN(C(=O)[C@H]([C@@H](C)CC)n3cc(CCCCN)nn3)CC2)n1 | i | 13% | -1 | -1% | 5 | 0% | / | / | / | /
C(=C\c1ccccc1)/CN1CCN(C(c2ccnc3ccccc23)c2nnnn2-c2ccc3c(c2)OCCO3)CC1 (stereo not drawn) | ? | ? | -20 | -17% | -24 | 1% | 15µM* | -27% | ? | 30%
